Experimental data as given in PubChem BioAssay.
Unmarked numbers belong to inactive results. How the calls were made is not given here.

molecular target: Pantothenate synthetase (Mycobacterium tuberculosis (strain ATCC 25618 / H37Rv)) (UniProt P9WIL5); assay: Recombinant Mtb pantothenate synthetase (PanC) inhibitors, coupled enzyme, confirmatory (AID 375); conditions: coupled enzyme assay; at 10 µM, stronger effect = higher value;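 further: 0% = full reaction with vehicle and 100% = no enzyme background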
Sequence (P9WIL5 whole entry, looked up): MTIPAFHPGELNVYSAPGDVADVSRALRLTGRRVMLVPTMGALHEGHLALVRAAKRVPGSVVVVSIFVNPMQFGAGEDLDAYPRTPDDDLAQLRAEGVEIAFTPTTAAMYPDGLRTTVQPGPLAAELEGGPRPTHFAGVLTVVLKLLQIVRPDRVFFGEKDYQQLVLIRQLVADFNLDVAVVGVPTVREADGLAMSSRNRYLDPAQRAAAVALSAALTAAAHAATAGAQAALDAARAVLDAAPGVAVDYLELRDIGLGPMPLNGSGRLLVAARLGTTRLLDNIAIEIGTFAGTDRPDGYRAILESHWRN

Compound	inhibition [%]
O=C(NCc1nc2ccccc2[nH]1)c1ccc(Cl)c(S(=O)(=O)N2CCCC2)c1	1
CN(C1CCCCC1)S(=O)(=O)c1ccc(S(=O)(=O)N2CCN(CCC#N)CC2)cc1	6
CC(=O)Nc1ccc(NC(=O)c2cc(C)nn2-c2ccccc2)cc1	2
CCN(CC)CCCNC(=O)c1cn(C)c2ccc(S(=O)(=O)N(C)C)cc2c1=O	10
CCOC(=O)Cn1c(CCC(=O)O)ccc1-c1ccc(F)cc1	3
O=C(NCCc1ccccn1)c1ccc(COc2ccccc2)o1	0
C[C@H](NC(=O)NCc1cccs1)C(=O)O	0
CCOC(=O)c1nnc2ccnn2c1N	0
COc1ccc2c(c1)C1(Nc3ccccc3-c3nc4ccccc4n31)C(=O)N2 (stereo not given)	0
CCN(CC)S(=O)(=O)c1ccc(NC2c3ccccc3C(=O)N2CCN2CCOCC2)cc1 (stereo not given)	0
CC(=O)OC(C)C[N+](C)(C)C (stereo not given)	3
CCOc1ccc(N(CC(=O)Nc2cccc(OC)c2)S(=O)(=O)c2c(C)noc2C)cc1	11
COC(=O)CCSCc1cn2cc(Cl)ccc2n1	0
CC(C)(C)NC(=O)C(c1ccco1)N(C(=O)Cn1nnc(-c2ccc(F)cc2)n1)c1ccccc1 (stereo not given)	0
COc1cccc(NC(=O)C2CCCN(S(=O)(=O)c3cccc4cccnc34)C2)c1 (stereo not given)	0
COc1ccc(C(=O)CN2C3=NCCCN3c3ccccc32)cc1OC	0
COc1ccc(N2CCN(C(=O)c3c(-c4ccccc4)noc3C)CC2)cc1	0
Cc1ccc(NC(=O)CSc2nnc(-c3ccccn3)n2C)cc1	1
COc1ccc(-c2cc3c(=O)n(CC(=O)NC4CCN(Cc5ccccc5)CC4)ncn3n2)cc1	1
O=C1NC(c2cccs2)Nc2ccccc21 (stereo not given)	0

Compound	inhibition [%]
O=C1C(Cl)=C(N2CCCCC2)C(=O)N1c1ccccc1Cl	7
COc1ccc(C(=O)OC(COc2ccccc2)Cn2ccnc2)cc1 (stereo not given)	0
CCn1c(SCC(=O)Nc2ccc(Cl)cc2)nnc1C1CC1	0
CN(C(=O)COc1cc(=O)n(C)c2ccccc12)c1ccc(Br)cc1	0
CN1C(=O)CC(N2CCC(C(N)=O)(N3CCCCC3)CC2)C1=O (stereo not given)	0
O=C(CSc1n[nH]c(-c2cccs2)n1)N1CCN(S(=O)(=O)c2ccccc2)CC1	0
CC1=C(C(=O)OC2CCCCCC2)C(c2ccc(C)o2)C2=C(CCCC2=O)N1 (stereo not given)	0
O=C1CCCN1CCCNc1ncnc2c1[nH]c1ccc(Cl)cc12	9
O=c1c2ccccc2nc(SCc2cccc(F)c2)n1Cc1ccco1	4
CCOc1ccccc1C1NC(=O)NC(C)=C1C(=O)OC1CCCC1C (stereo not given)	2
CC(=O)N1CCN=C1SCc1c(F)cccc1Cl	2
O=C(CCSc1nc(-c2ccco2)cc(C(F)(F)F)n1)Nc1ccc2c(c1)OCO2	0
CCCCOc1ccccc1C(=O)NCCCC(=O)O	0
CC1C(c2ccccc2)N(C)CCC12NC(=O)NC2=O (stereo not given)	1
COCCCNC(=O)CCn1c(=O)c2ccccc2n(CC(=O)Nc2ccc(C)cc2C)c1=O	0
Cc1nn(-c2ccccc2)c2c1C(O)n1c(nc3ccccc31)S2 (stereo not given)	2
CCOc1ccc(NC(=O)CN2CCN(CC(=O)c3ccc(OCC)cc3)CC2)cc1	4
Cc1cccc(N2C(=O)CC(N3CCN(Cc4ccc(Cl)cc4)CC3)C2=O)c1 (stereo not given)	0
C=CCn1c(COc2ccccc2F)nnc1SCC(=O)N1CC(=O)Nc2ccccc21	1
COc1ccc(C(=O)OCC(=O)NCc2ccco2)cc1OC	0
